We go through 17 compounds from PubChem BioAssay (NCATS).

SMILES strings stand for the structures. Inconclusive results are not listed. A number with no mark means an inactive call. Calls of active or inactive are those of the source. The call rests on the fitted dose curve; in most records, active means well fitted cell-killing curve with a large enough effect; inconclusive means small, poorly fitted or top-dose-only effect, or effect the other way; inactive means no such curve, though single readings can be large or run the other way.
On the % scale 0 is the no-effect control and ±100 the full control effect; potency means the concentration at half of the fitted maximal effect.

The nature of this assay: qHTS of pediatric cancer cell lines to identify multiple opportunities for drug repurposing: Confirmatory screen for Rh30 cells (AID 1347126). Further: nearly all actives have a fitted effect of over 55% in size. The settings on record: Rh30 rhabdomyosarcoma cell viability; series mostly up to 45.9 µM; activity change, negative = cytotoxic: at the top concentration. The text has this: Drug repurposing or repositioning has been offered as a strategy for drug development in oncology programs. This approach has special potential for childhood cancers and other rare or orphan diseases, where the expected return on new drug development has been a disincentive to pharmaceuticals.
In this project we exploit the poly-pharmacology of drugs to discover new indications via phenotypic screening of a panel of 19 well-characterized cell lines derived from solid tumors seen in children and adolescents. The goal is to identify approved drugs with previously unrecognized anticancer properties that has the potential to reveal new mechanisms and biological processes involved in carcinogenesis or drug resistance. We employed a titration-based paradigm (quantitative high-throughput screening or qHTS), where all compounds were tested at multiple concentrations for their effect on cell viability. Concentration-response curves (CRCs) were derived directly from the primary screen, and both potency and efficacy values were used to identify compounds with robust bioactivity profiles. We screened the NIH Chemical Genomics Center (NCGC) Pharmaceutical Collection (NPC) and Mechanism Interrogation Plate (MIPE) small molecule collections of approved and investigational compounds against these cell lines; and measured metabolically active cells after 48 hours of compound treatment as a proxy for cell viability.
Assay Submitter: Nathalia J. Martinez, National Center for Advancing Translational Sciences, National Institutes of Health, Rockville, MD, USA; email: natalia.martinez@nih.gov
[1] Shen, M et al. Quantitative high-throughput phenotypic screening of pediatric cancer cell lines identifies multiple opportunities for drug repurposing. Oncotarget 2017 Dec 19;9(4):4758-4772. PMID 29435139.
The cells were obtained from University of North Carolina (UNC), Pediatric Preclinical Testing Program (PPT), and Coriell Institute (CI).
qHTS cell viability assay:
Cells were assayed in growth media at a density of 500-1,000 cells/well. Five microliters of cells were dispensed into 1,536-well, white, solid-bottom, TC-treated plates (Greiner Bio One) using a multidrop dispenser and incubated at 37 degrees C, 5% CO2, under a humidified atmosphere for 5 hours. Twenty-three nanoliters of compounds and controls (neutral control DMSO or positive control bortezomib at final concentration of 2.3 µM) were subsequently transferred by Kalypsys pintool. For primary screens, the MIPE collection was tested at 11-point dilutions (final concentrations range from 0.78 nM to 46 µM) and the NPC collection at 8-point dilutions (final concentrations range from 0.59 nM to 46 µM). Compounds tested in follow-up screens were assayed at 11-point dilutions. Cells were incubated for 48 hours, followed by addition of 3 µL of CellTiter-Glo (Promega). After a 15 min incubation at room temperature, samples were analyzed for luminescence intensity using a ViewLux High-throughput CCD imager equipped with clear filters.
Background: Quantitative high-throughput screening tests each substance at several concentrations.
`O=C1c2c(O)ccc(O)c2C(=O)c2c(NCCNCCO)ccc(NCCNCCO)c21`: the Potency was 4.14 µM (active).

Consider `CC(COc1ccccc1)N(CCCl)Cc1ccccc1` (configuration not stated), for which the Potency is 16.5 µM (active).

For the compound `Clc1ccc(C(c2ccccc2Cl)C(Cl)Cl)cc1` (configuration not stated), the “activity change, negative = cytotoxic” value was -7.51%. As for `CCCCc1oc2ccccc2c1C(=O)c1cc(I)c(OCCN(CC)CC)c(I)c1`, the Potency was 56.2 µM (active).

On to `NC12CC3CC(CC(C3)C1)C2`, for which the “activity change, negative = cytotoxic” value was 6.06%. As to `COC(=O)Nc1nc2ccc(C(=O)c3cccs3)cc2[nH]1`, the “activity change, negative = cytotoxic” value is 7.17%. As for `CC[C@@]1(O)C(=O)OCc2c1cc1n(c2=O)Cc2cc3c(CN(C)C)c(O)ccc3nc2-1`, the Potency is 2.93 µM (active). As for `CN(Cc1cnc2nc(N)nc(N)c2n1)c1ccc(C(=O)N[C@@H](CCC(=O)O)C(=O)O)cc1`, the “activity change, negative = cytotoxic” value is -18.1%. Consider `CS(=O)(=O)CCNCc1ccc(-c2ccc3ncnc(Nc4ccc(OCc5cccc(F)c5)c(Cl)c4)c3c2)o1`, for which the Potency was 14.7 µM (active). The same measure, in the same setting: then `O=C(Nc1ccc([N+](=O)[O-])cc1Cl)c1cc(Cl)ccc1O`, with 2.29 µM (active); and `Clc1ccc2nsnc2c1NC1=NCCN1`, with 7.37 µM (active). For the compound `CC(C)Cc1ccc(C(C)C(=O)O)cc1` (configuration not stated), the “activity change, negative = cytotoxic” value was -3.35%. With `O=C(c1ccc(OCCN2CCCCC2)cc1)c1c(-c2ccc(O)cc2)sc2cc(O)ccc12`, the Potency is 3.69 µM (active). For `CS(=O)(=O)Nc1ccc([N+](=O)[O-])cc1Oc1ccccc1`, the “activity change, negative = cytotoxic” value is -2.97%. For the compound `CN1CCN(CCCN2c3ccccc3Sc3ccc(Cl)cc32)CC1`, the Potency is 18.5 µM (active). Turning to `CCC1(c2ccccc2)C(=O)NCNC1=O`, the “activity change, negative = cytotoxic” value was 8.83%.

With `CC(CCc1ccc(O)cc1)NCCc1ccc(O)c(O)c1` (configuration not stated), the “activity change, negative = cytotoxic” value is 14.5%.
